# PubChem BioAssay (NCATS)
# “And” between values parts separate entries of the source, which are not always exact repeats. Identical values can stand only once. The source made the active and inactive calls. Unless noted, calls follow the shape of the full dose curve.
# Key:
# [1] = qHTS assay for small molecule agonists of the antioxidant response element (ARE) signaling pathway (AID 651741; active = well fitted activation curve with a large enough effect in the signal ratio; inconclusive = small, poorly fitted or top-dose-only effect, or effect the other way, or a change in a side signal; the % refers to the signal ratio; also: potency is read from the fitted curve at half-maximal effect); conditions: HepG2 ARE-bla reporter, beta-lactamase FRET ratio, 16 h; series mostly up to 96 µM
# How it was run: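 Beta-lactamase reporter under ARE control in HepG2 cells, 2,000 per well, was induced by 16 h compound treatment at 37 C. Read-out was fluorescence from LiveBLAzer B/G FRET substrate after 2 h at room temperature.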
# [2] = qHTS assay for small molecule activators of the nuclear factor-kappa B (NF-kB) signaling pathway (AID 651749; active = well fitted activation curve with a large enough effect in the signal ratio; inconclusive = small, poorly fitted or top-dose-only effect, or a change in a side signal; the % refers to the signal ratio; also: % of control where 0% means no effect); conditions: NF-kB-bla ME-180 cells, beta-lactamase FRET ratio, 16 h; stronger effect = higher value
# How it was run: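 Activation measured after 16 hr compound treatment at 37C, 5% CO2, of 2,000 ME-180 cells/well stably expressing an NF-kB response element–driven beta-lactamase reporter, via FRET-disruption fluorescence.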
# [3] = qHTS assay to identify small molecules that stimulate interleukin-8 (IL-8) secretion (AID 651758; active = well fitted activation curve with a large enough effect in the signal ratio; inconclusive = small, poorly fitted or top-dose-only effect, or effect the other way, or a change in a side signal; the % refers to the signal ratio; also: 0% is about no effect); conditions: HTRF ratio (665/615); series mostly up to 92.2 µM
# How it was run: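 Secreted IL-8 measured homogeneously by TR-FRET (two labelled anti-IL-8 antibodies, 1-3 h at room temperature) after a 16 h, 37 C compound treatment of THP-1 cells at 2000 cells/well.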
# [4] = target: Estrogen receptor (Homo sapiens) (UniProt P03372); assay: qHTS assay for small molecule antagonists of estrogen receptor alpha signaling (AID 588513; active = well fitted curve in the direction sought with a large enough effect in the signal ratio, with a control signal flat, not every such curve was filed as active; inconclusive = small, poorly fitted or top-dose-only effect, or effect the other way, or a change in a side signal; inactive = no such curve, though single readings can be large or run the other way; the % refers to the signal ratio; also: potency is read from the fitted curve at half-maximal effect); conditions: ER-alpha-UAS-bla HEK293, beta-lactamase ratio, antagonist mode; series mostly up to 76.9 µM
# Estrogen receptor (Homo sapiens), sequence (P03372 whole entry, looked up): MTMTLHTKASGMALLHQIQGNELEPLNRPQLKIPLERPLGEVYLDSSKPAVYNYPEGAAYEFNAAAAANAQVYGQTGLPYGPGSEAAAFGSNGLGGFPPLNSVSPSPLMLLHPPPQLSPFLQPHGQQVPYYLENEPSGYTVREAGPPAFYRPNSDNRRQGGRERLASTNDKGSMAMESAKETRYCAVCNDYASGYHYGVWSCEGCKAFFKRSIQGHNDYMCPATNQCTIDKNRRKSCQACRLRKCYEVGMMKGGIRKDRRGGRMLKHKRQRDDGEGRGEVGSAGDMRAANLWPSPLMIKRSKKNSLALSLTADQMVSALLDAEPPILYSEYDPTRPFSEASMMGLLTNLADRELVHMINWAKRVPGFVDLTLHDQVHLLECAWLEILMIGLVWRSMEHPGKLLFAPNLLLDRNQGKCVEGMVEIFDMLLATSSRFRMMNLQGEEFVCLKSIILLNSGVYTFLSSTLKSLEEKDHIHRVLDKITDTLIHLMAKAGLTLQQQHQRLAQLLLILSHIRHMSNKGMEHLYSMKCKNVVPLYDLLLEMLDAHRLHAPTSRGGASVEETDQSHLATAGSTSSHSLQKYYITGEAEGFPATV
# How it was run: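 ER-alpha-UAS-bla GripTite HEK 293 cells in 2% charcoal/dextran-treated FBS medium; compounds titrated (1:2, duplicate), then stimulated with 0.5 nM 17-beta-estradiol for 18 h at 37C. CCF4 beta-lactamase fluorescence; Hill-fit IC50 and efficacy.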
# [5] = target: Bile acid receptor (Homo sapiens) (UniProt Q96RI1); assay: qHTS assay for small molecule antagonists of farnesoid X receptor signaling (AID 588526); conditions: HEK293T FXR-UAS-bla, beta-lactamase ratio, antagonist mode; series mostly up to 76.7 µM; also: potency is read from the fitted curve at half-maximal effect
# Bile acid receptor (Homo sapiens), sequence (Q96RI1 whole entry, looked up): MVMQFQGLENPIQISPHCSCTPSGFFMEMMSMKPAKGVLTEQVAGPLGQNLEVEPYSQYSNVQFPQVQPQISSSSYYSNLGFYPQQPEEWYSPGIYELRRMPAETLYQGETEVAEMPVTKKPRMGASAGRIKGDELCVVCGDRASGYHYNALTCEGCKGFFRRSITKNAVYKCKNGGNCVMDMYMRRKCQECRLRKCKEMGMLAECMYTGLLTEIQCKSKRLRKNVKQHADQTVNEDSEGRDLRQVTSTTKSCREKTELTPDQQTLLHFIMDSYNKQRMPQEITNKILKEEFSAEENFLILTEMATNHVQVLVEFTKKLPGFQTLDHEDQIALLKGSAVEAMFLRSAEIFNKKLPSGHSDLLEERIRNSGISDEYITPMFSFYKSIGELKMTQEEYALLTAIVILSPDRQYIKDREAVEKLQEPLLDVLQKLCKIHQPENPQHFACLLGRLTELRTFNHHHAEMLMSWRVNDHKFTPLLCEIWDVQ
# How it was run: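 Beta-lactamase reporter antagonist mode: HEK293T FXR-UAS-bla cells, titrated compound, CDCA stimulation, 16 h 37 C, CCF4 dye 2 h RT. Data normalized to CDCA 50 uM and DMSO; Hill-fit IC50.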
# [6] = qHTS assay for small molecule agonists of retinoid X receptor alpha signaling (AID 588544); conditions: HEK293T RXRa-UAS-bla, beta-lactamase reporter, 18 h; 530 nm emission;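 as to activation: 0% = DMSO basal wells and 100% = reference agonist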
# [7] = target: Retinoic acid receptor RXR-alpha (Homo sapiens) (UniProt P19793); assay: as above; conditions: HEK293T RXRa-UAS-bla, beta-lactamase reporter, 18 h; series mostly up to 76.7 µM
# Retinoic acid receptor RXR-alpha (Homo sapiens), sequence (P19793 whole entry, looked up): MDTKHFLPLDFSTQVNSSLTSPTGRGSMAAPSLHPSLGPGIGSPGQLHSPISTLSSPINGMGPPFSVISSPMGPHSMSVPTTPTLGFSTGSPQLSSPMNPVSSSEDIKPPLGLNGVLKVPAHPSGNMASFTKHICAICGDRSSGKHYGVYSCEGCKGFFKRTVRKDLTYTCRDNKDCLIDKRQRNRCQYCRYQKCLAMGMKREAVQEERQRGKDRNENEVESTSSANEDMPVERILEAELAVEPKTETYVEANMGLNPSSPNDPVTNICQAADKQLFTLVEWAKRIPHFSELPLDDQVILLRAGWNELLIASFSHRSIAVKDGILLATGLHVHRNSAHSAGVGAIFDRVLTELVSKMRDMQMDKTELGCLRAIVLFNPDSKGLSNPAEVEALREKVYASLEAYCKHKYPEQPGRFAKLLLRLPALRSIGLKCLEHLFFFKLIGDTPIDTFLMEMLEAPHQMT
# [8] = qHTS assay for small molecule antagonists of peroxisome proliferator-activated receptor delta signaling (AID 588535; active = well fitted inhibition curve with a large enough effect in the signal ratio, with a control signal flat, not every such curve was filed as active; inconclusive = small, poorly fitted or top-dose-only effect, or effect the other way, or a change in a side signal; inactive = no such curve, though single readings can be large or run the other way; the % refers to the signal ratio;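 as to max response: cells co-treated with a PPAR-delta agonist as stimulator during compound exposure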); conditions: HEK293T PPARd-UAS-bla, beta-lactamase FRET ratio, 18 h; 460 nm channel
# How it was run: (§1)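 Titrations were run on PPAR-delta-UAS-bla HEK293T cells in charcoal/dextran-stripped serum, incubated 18 h at 37 C. CCF4 fluorescence (460/530 nm) after 2 h RT; Hill equation yields IC50 and maximal response.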
# [9] = target: Peroxisome proliferator-activated receptor delta (Homo sapiens) (UniProt Q03181); assay: as above; conditions: HEK293T PPARd-UAS-bla, beta-lactamase FRET ratio, 18 h; series mostly up to 76.7 µM
# Peroxisome proliferator-activated receptor delta (Homo sapiens), sequence (Q03181 whole entry, looked up): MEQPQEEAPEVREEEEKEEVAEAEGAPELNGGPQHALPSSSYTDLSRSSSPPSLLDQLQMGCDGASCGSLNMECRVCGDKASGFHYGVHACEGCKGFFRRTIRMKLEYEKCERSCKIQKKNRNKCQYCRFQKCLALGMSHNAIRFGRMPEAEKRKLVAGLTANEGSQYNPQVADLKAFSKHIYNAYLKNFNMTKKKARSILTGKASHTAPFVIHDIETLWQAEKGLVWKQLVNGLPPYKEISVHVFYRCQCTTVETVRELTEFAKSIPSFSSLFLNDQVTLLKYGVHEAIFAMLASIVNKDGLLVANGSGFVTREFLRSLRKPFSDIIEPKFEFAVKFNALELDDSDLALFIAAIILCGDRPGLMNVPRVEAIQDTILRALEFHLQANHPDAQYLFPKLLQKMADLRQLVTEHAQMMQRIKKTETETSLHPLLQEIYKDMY
# How it was run: as §1
# [10] = target: Peroxisome proliferator-activated receptor gamma (Homo sapiens) (UniProt P37231); assay: qHTS assay for small molecule agonists of peroxisome proliferator-activated receptor gamma signaling (AID 588536; active = well fitted curve in the direction sought with a large enough effect in the signal ratio, with a control signal flat, not every such curve was filed as active; inconclusive = small, poorly fitted or top-dose-only effect, or effect the other way, or a change in a side signal; inactive = no such curve, though single readings can be large or run the other way; the % refers to the signal ratio;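 also: 0% = DMSO basal wells and 100% = rosiglitazone at 2 µM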); conditions: HEK293 PPARg-UAS-bla, beta-lactamase ratio, 16 h, percent of rosiglitazone response, DMSO as zero; series mostly up to 76.7 µM
# Peroxisome proliferator-activated receptor gamma (Homo sapiens), sequence (P37231 whole entry, looked up): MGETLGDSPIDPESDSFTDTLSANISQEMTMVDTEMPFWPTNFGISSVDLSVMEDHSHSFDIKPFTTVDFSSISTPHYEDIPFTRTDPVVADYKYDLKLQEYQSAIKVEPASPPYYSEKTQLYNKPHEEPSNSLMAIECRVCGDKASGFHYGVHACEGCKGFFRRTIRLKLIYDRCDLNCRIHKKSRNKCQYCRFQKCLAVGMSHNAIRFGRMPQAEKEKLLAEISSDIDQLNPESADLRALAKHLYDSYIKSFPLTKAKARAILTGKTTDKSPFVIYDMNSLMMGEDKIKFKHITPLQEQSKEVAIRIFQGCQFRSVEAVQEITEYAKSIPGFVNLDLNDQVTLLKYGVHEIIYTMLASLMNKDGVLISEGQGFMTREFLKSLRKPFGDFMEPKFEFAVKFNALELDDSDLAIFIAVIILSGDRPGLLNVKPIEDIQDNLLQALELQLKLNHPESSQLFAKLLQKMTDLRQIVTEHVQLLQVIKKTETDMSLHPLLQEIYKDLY
# How it was run: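 Beta-lactamase reporter read-out: CCF4 fluorescence (ex 405, em 460/530 nm) after 2 h at RT. HEK293 GeneBLAzer cells were treated for 16 h at 37 C. Hill fits gave EC50 and efficacy versus 2 uM rosiglitazone (100%) and DMSO (0%).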
# [11] = target: Peroxisome proliferator-activated receptor gamma (Homo sapiens) (UniProt P37231); assay: qHTS assay for small molecule antagonists of peroxisome proliferator-activated receptor gamma signaling (AID 588537; active = well fitted inhibition curve with a large enough effect in the signal ratio, with a control signal flat, not every such curve was filed as active; inconclusive = small, poorly fitted or top-dose-only effect, or effect the other way, or a change in a side signal; the % refers to the signal ratio; also: potency is read from the fitted curve at half-maximal effect); conditions: HEK293 PPARg-UAS-bla, beta-lactamase ratio, antagonist mode; series mostly up to 76.8 µM
# How it was run: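 Antagonist-mode β-lactamase reporter screen run as a titration series. HEK293 PPARγ-UAS-bla cells are stimulated with rosiglitazone (50 nM final) for 16 h, then CCF4 is read at 460/530 nm. Data are scaled between DMSO and rosiglitazone and fitted to the Hill equation.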
# [12] = qHTS assay for small molecule antagonists of retinoid X receptor alpha signaling (AID 588546); conditions: HEK293T RXRa-UAS-bla, beta-lactamase ratio, antagonist mode; measured here: W530 green channel, cytotoxicity proxy;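 also: cells stimulated with 9-cis-retinoic acid as agonist; % is scaled to controls: 0 for no effect and ±100 for the full control effect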
# How it was run: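 Beta-lactamase reporter inhibition, read as CCF4 fluorescence ratio (ex 405, em 460/530 nm) after 2 h at RT. HEK293T UAS-bla cells, 2500/well, were stimulated with 9-cis-RA at 500 or 100 nM final alongside test compound for 18 h at 37 C.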
# [13] = target: Thyroid hormone receptor beta (Homo sapiens) (UniProt P10828); assay: qHTS assay for small molecule antagonists of thyroid hormone receptor beta signaling (AID 588547; active = well fitted inhibition curve with a large enough effect in the signal ratio, with a control signal flat, not every such curve was filed as active; inconclusive = small, poorly fitted or top-dose-only effect, or effect the other way, or a change in a side signal; the % refers to the signal ratio;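 also: cells stimulated with 0.4 nM T3 agonist during compound exposure; % is scaled to controls: 0 for no effect and ±100 for the full control effect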); conditions: TR-UAS-bla HEK293, beta-lactamase ratio, antagonist mode, 18 h
# Thyroid hormone receptor beta (Homo sapiens), sequence (P10828 whole entry, looked up): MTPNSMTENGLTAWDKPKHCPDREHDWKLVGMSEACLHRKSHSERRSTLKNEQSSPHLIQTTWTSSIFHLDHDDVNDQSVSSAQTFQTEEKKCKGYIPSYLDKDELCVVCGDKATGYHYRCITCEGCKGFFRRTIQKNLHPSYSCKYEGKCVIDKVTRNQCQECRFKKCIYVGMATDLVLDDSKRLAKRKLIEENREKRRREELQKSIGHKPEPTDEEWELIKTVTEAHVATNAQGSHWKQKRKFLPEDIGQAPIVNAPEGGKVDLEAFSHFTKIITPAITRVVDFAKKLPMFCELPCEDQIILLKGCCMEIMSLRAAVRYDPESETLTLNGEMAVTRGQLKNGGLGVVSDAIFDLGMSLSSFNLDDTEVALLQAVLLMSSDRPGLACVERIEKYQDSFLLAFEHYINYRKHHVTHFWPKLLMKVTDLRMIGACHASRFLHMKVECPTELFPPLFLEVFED
# How it was run: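 Inhibition of T3-driven (0.4nM final) beta-lactamase reporter activity was measured over 0.59 nM to 92 uM compound after 18 h at 37 C. The cells were GripTite HEK293 TR-UAS-bla in charcoal/dextran-stripped serum, with CCF4 ratio read-out and IC50 from Hill fits.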
# [14] = qHTS assay for small molecule activators of the p53 signaling pathway (AID 651743; active = well fitted activation curve with a large enough effect in the signal ratio, not every such curve was filed as active; inconclusive = small, poorly fitted or top-dose-only effect, or a change in a side signal; the % refers to the signal ratio; also: potency is read from the fitted curve at half-maximal effect; as to activation: % of control where 0% means no effect); conditions: HCT-116 p53RE-bla, beta-lactamase FRET ratio, 16 h; activation: stronger effect = higher value
# How it was run: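 After 16 hours compound treatment at 37 C, HCT-116 cells stably expressing p53RE-driven beta-lactamase were loaded with LiveBLAzer B/G FRET substrate for 2 hours at room temperature. Fluorescence intensity served as the p53 activation read-out.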
# [15] = target: Estrogen receptor (Homo sapiens) (UniProt P03372); assay: qHTS assay for small molecule agonists of estrogen receptor alpha signaling (AID 588514); conditions: ER-alpha-UAS-bla HEK293, beta-lactamase ratio, 18 h, percent of full estradiol response, vehicle zero; series mostly up to 76.8 µM;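 also: 0% = vehicle only and 100% = reference agonist; nearly all actives have a fitted effect of over 70% in size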
# How it was run: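 Efficacy is expressed against 20 nM 17-beta-estradiol (100%) and DMSO basal (0%); EC50 from Hill equation. Assay: beta-lactamase reporter in ER-alpha-UAS-bla HEK 293 cells, 18 h compound incubation, CCF4 detection.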
# [16] = target: Glucocorticoid receptor (Homo sapiens) (UniProt P04150); assay: qHTS assay for small molecule agonists of glucocorticoid receptor signaling (AID 588532; active = well fitted curve in the direction sought with a large enough effect in the signal ratio, with a control signal flat; inconclusive = small, poorly fitted or top-dose-only effect, or a change in a side signal; inactive = no such curve, though single readings can be large or run the other way; the % refers to the signal ratio;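 also: 100% = dexamethasone at 0.1 µM and 0% = DMSO only wells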); conditions: HeLa MMTV-bla, beta-lactamase ratio, agonist, 18 h; stronger effect = higher value; percent of dexamethasone control, DMSO zero
# Glucocorticoid receptor (Homo sapiens), sequence (P04150 whole entry, looked up): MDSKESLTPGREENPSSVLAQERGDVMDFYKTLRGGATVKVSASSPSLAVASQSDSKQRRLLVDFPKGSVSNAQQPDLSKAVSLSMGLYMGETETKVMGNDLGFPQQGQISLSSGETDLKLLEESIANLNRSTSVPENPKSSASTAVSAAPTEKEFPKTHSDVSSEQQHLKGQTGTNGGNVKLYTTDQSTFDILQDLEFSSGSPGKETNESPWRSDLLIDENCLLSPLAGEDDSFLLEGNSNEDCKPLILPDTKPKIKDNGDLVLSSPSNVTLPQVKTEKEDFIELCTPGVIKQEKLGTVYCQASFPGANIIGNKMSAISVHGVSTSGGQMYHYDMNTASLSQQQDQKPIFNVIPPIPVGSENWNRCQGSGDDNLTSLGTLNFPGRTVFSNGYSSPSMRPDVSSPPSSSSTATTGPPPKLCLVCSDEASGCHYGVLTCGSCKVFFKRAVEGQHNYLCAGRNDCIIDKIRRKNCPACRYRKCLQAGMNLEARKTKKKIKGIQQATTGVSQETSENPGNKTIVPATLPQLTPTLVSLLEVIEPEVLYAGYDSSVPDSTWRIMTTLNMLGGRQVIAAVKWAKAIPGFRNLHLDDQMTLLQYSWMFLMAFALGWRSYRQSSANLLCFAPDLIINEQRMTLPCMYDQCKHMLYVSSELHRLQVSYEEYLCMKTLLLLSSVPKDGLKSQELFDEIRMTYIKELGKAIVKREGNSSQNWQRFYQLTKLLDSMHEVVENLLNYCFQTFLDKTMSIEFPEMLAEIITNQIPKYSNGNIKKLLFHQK
# How it was run: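 Using MMTV-bla HeLa cells in medium with 1% stripped FBS and 25 mM HEPES, compounds were titrated and incubated overnight-length (18 h). Beta-lactamase cleavage of CCF4 was quantified by dual-emission fluorescence.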
# [17] = target: Glucocorticoid receptor (Homo sapiens) (UniProt P04150); assay: qHTS assay for small molecule antagonists of glucocorticoid receptor signaling (AID 588533; active = well fitted inhibition curve with a large enough effect in the signal ratio, with a control signal flat, not every such curve was filed as active; inconclusive = small, poorly fitted or top-dose-only effect, or effect the other way, or a change in a side signal; the % refers to the signal ratio;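 also: cells stimulated with 2 nM dexamethasone as agonist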; also: potency is read from the fitted curve at half-maximal effect); conditions: HeLa MMTV-bla, GRE beta-lactamase ratio, antagonist mode, 18 h; series mostly up to 76.8 µM
# How it was run: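 Antagonist-mode qHTS: compound titrations added to GRE-bla HeLa cells, then dexamethasone 2 nM final; 18 h, 37 C. CCF4 FRET fluorescence normalized to dexamethasone and DMSO; IC50 from Hill fit.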
# [18] = qHTS profiling for inhibitors of Plasmodium falciparum proliferation (AID 504749; active = well fitted curve in the direction sought with a large enough effect; inconclusive = small, poorly fitted or top-dose-only effect, or another doubt; inactive = no such curve, though single readings can be large; an effect the other way counts as inactive or inconclusive; also: potency is read from the fitted curve at half-maximal effect; nearly all actives have a fitted effect of over 60% in size); conditions: P. falciparum in erythrocytes, SYBR Green DNA, 72 h; parasite line B
# How it was run: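 SYBR Green fluorescence of parasite DNA, read after lysis and overnight dark incubation, measured growth over 72 h in erythrocyte culture at 0.3% parasitemia and 2.5% hematocrit. Data normalised to DMSO and 0.29 uM artemisinin, with plate-drift correction.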
# [19] = target: Cytochrome P450 2D6 (Homo sapiens) (UniProt P10635); assay: qHTS Assay for Inhibitors and Substrates of Cytochrome P450 2D6 (AID 891; active = well fitted curve in the direction sought with a large enough effect; inconclusive = small, poorly fitted or top-dose-only effect, or another doubt; inactive = no such curve, though single readings can be large; an effect the other way counts as inactive or inconclusive; also: nearly all actives have a fitted effect of over 60% in size); conditions: recombinant CYP2D6, luciferin-ME EGE luminescence; series mostly up to 57.1 µM
# Cytochrome P450 2D6 (Homo sapiens), sequence (P10635 whole entry, looked up): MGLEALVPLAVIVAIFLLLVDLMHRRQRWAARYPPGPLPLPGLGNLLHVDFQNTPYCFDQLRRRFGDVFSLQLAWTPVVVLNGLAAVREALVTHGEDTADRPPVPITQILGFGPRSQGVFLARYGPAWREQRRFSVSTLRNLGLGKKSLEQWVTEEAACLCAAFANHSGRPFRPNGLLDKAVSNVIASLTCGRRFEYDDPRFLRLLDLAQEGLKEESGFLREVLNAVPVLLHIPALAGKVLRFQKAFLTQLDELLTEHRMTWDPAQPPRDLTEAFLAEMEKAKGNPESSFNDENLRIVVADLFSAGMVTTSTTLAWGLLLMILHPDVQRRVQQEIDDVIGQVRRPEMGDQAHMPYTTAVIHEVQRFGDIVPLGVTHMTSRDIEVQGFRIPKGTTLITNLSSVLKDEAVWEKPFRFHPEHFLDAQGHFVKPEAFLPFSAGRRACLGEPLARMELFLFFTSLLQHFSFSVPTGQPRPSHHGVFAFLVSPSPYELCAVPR
# How it was run: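 Luminescent read-out of luciferin formed by 5 nM human CYP2D6 demethylating 30 uM Luciferin-ME EGE (Km level) over 60 min at room temperature after NADPH regeneration addition. Data normalized to full inhibition by 1.43 uM quinidine.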
structure (smiles),measurement,setting,value
C/C=C1\C(=O)C[C@H]2[C@@H]3CCC4=CC(=O)CC[C@]4(C)[C@H]3CC[C@]12C,Potency,[1],2.98 µM (active)
same,activation,[2],-4.79% (inactive)
O=C(OCC(COC(=O)c1ccccc1)(COC(=O)c1ccccc1)COC(=O)c1ccccc1)c1ccccc1,outcome,[3],inactive
c1ccc2c(c1)ccc1cc3c(ccc4ccccc43)cc12,Potency,[4],inactive
same,Potency,[5],inactive
same,max response,[6],-11.8%
same,outcome,[7],inactive
CN(C)c1ccc(C2(c3ccc(N(C)C)cc3)OC(=O)c3cc(N(C)C)ccc32)cc1,Potency,[4],inactive
same,max response,[8],-30.7%
same,outcome,[9],inactive
same,outcome,[10],inactive
same,Potency,[11],inactive
same,max response,[12],-30.3%
same,activity change % (negative = inhibition),[13],12.5% (inactive)
same,Potency,[14],50.1 µM (active)
CO[C@H]1/C=C/O[C@@]2(C)Oc3c(C)c(O)c4c(O)c(c5c(c4c3C2=O)NC2(CCN(CC(C)C)CC2)N=5)=NC(=O)/C(C)=C\C=C\[C@H](C)[C@H](O)[C@@H](C)[C@@H](O)[C@@H](C)[C@H](OC(C)=O)[C@@H]1C,Potency,[4],inactive
same,outcome,[15],inactive
same,Potency,[5],inactive
same,activation,[16],-2.4% (inactive)
same,Potency,[17],inactive
same,activity change % (negative = inhibition),[13],5.09% (inactive)
same,activation,[14],-4.17% (inactive)
same,Potency,[18],4.47 µM (active)
c1cc(OCC2CO2)cc(OCC2CO2)c1 (stereo unspecified),outcome,[15],inactive
same,activation,[16],4.18% (inactive) and -8.77% (inactive)
Oc1ccc2cc(SSc3ccc4cc(O)ccc4c3)ccc2c1,Potency,[1],13.3 µM (active)
same,activation,[2],0.682% (inactive)
Cc1ccc(S(=O)(=O)Oc2ccc(N=Nc3ccc(-c4ccc(N=Nc5c(O)ccc6cc(S(=O)(=O)O)cc(S(=O)(=O)O)c56)c(C)c4)cc3C)cc2)cc1,Potency,[5],inactive
same,Potency,[17],inactive
same,max response,[6],-16.1%
same,outcome,[7],inactive
same,max response,[12],-21.4%
same,activity change % (negative = inhibition),[13],6.13% (inactive)
same,activation,[14],1.02% (inactive)
same,activation,[2],-0.0057% (inactive)
O=C1OC(O)C(C(Cl)Cl)=C1Cl (stereo unspecified),activation,[16],-17.9% (inactive)
same,max response,[12],-8.4%
same,Potency,[1],29.8 µM (active)
same,activation,[14],-1.76% (inactive)
same,activation,[2],-0.496% (inactive)
Cc1cc(Nc2ccc(O)cc2)ccc1N,Potency,[5],inactive
same,max response,[6],-10.3%
same,outcome,[7],inactive
same,max response,[12],-15.7%
same,activity change % (negative = inhibition),[13],-8.81% (inactive)
COc1cc2c(c(OC)c1OC)-c1ccc(OC)c(=O)cc1[C@H](NC(C)=O)CC2,Potency,[19],inactive
same,outcome,[19],inactive
C=CC(=O)OCCOCCOC(=O)C=C,Potency,[4],35.5 µM [inconclusive] (active)
same,Potency,[17],44.7 µM (active)
same,Potency,[1],47.3 µM (active)
same,activation,[14],2.89% (inactive)
CC(=O)Nc1ccc(C(=O)CCl)cc1,activation,[16],-4.98% (inactive) and -25.5% (inactive)
same,Potency,[17],39.8 µM (active)
same,Potency,[14],31.6 µM (active)
same,activation,[2],-3.62% (inactive)
C=C(C)c1ccccc1,Potency,[5],inactive
same,max response,[6],-11%
same,outcome,[7],inactive
same,max response,[12],-0.247%
same,activity change % (negative = inhibition),[13],2.47% (inactive)
same,activation,[14],-1.34% (inactive)
same,activation,[2],1.11% (inactive)
same,outcome,[3],inactive
Nc1ccc2cc3ccccc3cc2c1,Potency,[1],2.37 µM (active)
CCC(C)Nc1ccc(NC(C)CC)cc1 (stereo unspecified),Potency,[4],6.31 µM [inconclusive] (active)
same,activation,[16],1.29% (inactive) and -5.53% (inactive)
same,Potency,[17],35.5 µM (active)
same,max response,[12],-40%
Cc1cc(O)c(C(C)(C)C)cc1Sc1cc(C(C)(C)C)c(O)cc1C,Potency,[4],12.6 µM [inconclusive] (active)
same,outcome,[15],inactive
same,Potency,[5],22.4 µM (active)
same,activation,[16],26% (inactive)
same,Potency,[11],39.8 µM (active) and 25.1 µM (active)
O=Cc1ccc(Cl)c(Cl)c1,activation,[16],-2.24% (inactive)
same,Potency,[17],inactive
same,max response,[8],20.6%
same,outcome,[9],inactive
same,outcome,[10],inactive
same,max response,[6],2.17%
same,outcome,[7],inactive
same,activity change % (negative = inhibition),[13],11% (inactive)
same,activation,[14],-1.08% (inactive)
same,activation,[2],-0.954% (inactive)
O=C1OC2(c3cc(Br)c(O)c(Br)c3Oc3c2cc(Br)c(O)c3Br)c2c(Cl)c(Cl)c(Cl)c(Cl)c21,Potency,[4],inactive
same,outcome,[15],inactive
same,activation,[16],0.908% (inactive)
same,outcome,[10],inactive
same,max response,[12],20.8%
same,activity change % (negative = inhibition),[13],2.12% (inactive)
same,Potency,[1],66.8 µM (active)
same,outcome,[3],inactive
